According to PubChem BioAssay (NCI):
About 79,000 compounds went through this panel and 15% of them were active in at least one assay; those are over-represented in the sample as a whole. Active and inactive are the calls of the source. Cut-off read from the data, not from the text of the source: active = growth inhibition above about 70%; inactive = the rest.

Columns and labels:
[1] = NCI Yeast Anticancer Drug Screen. Data for the wt1 strain (AID 149);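 note: 0% = growth of vehicle-treated wt1 cultures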; conditions: S. cerevisiae wt1 strain (SPY 50644) growth inhibition, stronger effect = higher value
How it was run: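 wt1 yeast, compound-treated; % growth inhibition vs vehicle control.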

[2] = NCI Yeast Anticancer Drug Screen. Data for the rad50EPP+ strain (AID 151);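 note: 0% = growth of vehicle-treated control cultures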; conditions: S. cerevisiae rad50 mutant strain, stronger effect = higher value
How it was run: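 Strain rad50EPP+; compound exposure; % growth inhibition vs vehicle.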

[3] = NCI Yeast Anticancer Drug Screen. Data for the mgt1 strain (AID 153); conditions: S. cerevisiae mgt1 mutant growth inhibition, stronger effect = higher value
How it was run: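 Read-out: yeast growth inhibition vs vehicle control. Strain mgt1, drawn from a panel altered in DNA damage repair or cell cycle control.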

[4] = NCI Yeast Anticancer Drug Screen. Data for the rad50 strain (AID 155);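 note: 0% = growth of vehicle-only cultures of the same strain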; conditions: S. cerevisiae rad50 strain growth inhibition, stronger effect = higher value
How it was run: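 Genetically altered yeast (DNA repair pathway); compound treatment; growth inhibition vs vehicle ctrl.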

[5] = NCI Yeast Anticancer Drug Screen. Data for the mec2-1 strain (AID 157); conditions: S. cerevisiae mec2-1 strain, stronger effect = higher value
How it was run: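 Cells of the genetically defined mec2-1 yeast strain are incubated with test compound. Inhibition of growth is calculated against vehicle-treated controls.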

[6] = NCI Yeast Anticancer Drug Screen. Data for the rad14 strain (AID 159);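 note: 0% = growth of vehicle-treated control cultures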; conditions: S. cerevisiae rad14 strain growth inhibition, stronger effect = higher value
How it was run: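 Test compounds were applied to a repair-deficient yeast strain. Its growth was then compared with that of cultures given vehicle alone, and inhibition was expressed relative to those controls.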

[7] = NCI Yeast Anticancer Drug Screen. Data for the CLN2oe strain (AID 163);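 note: 0% = growth of vehicle-only control cultures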; conditions: S. cerevisiae CLN2oe strain, stronger effect = higher value
How it was run: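 Strain altered in cell-cycle control, incubated with compound; growth compared to solvent-treated controls.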

[8] = NCI Yeast Anticancer Drug Screen. Data for the cln2 rad14 strain (AID 165);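 note: 0% = growth equal to vehicle treated cultures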; conditions: S. cerevisiae cln2 rad14 strain, stronger effect = higher value
How it was run: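 The screen exposed genetically defined yeast (cln2 rad14) to test compounds and scored growth inhibition relative to vehicle-treated controls.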

[9] = NCI Yeast Anticancer Drug Screen. Data for the bub3 strain (AID 167); conditions: S. cerevisiae bub3 mutant strain, stronger effect = higher value
How it was run: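 Yeast carrying a defined mutation is treated with each compound, and growth is compared with that of vehicle-exposed cells to give inhibition.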

[10] = NCI Yeast Anticancer Drug Screen. Data for the wt2 strain (AID 169);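 note: 0% = growth of vehicle-treated yeast cultures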; conditions: S. cerevisiae wt2 strain growth inhibition, stronger effect = higher value
How it was run: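 Steps: yeast strain treated with compound; growth recorded; inhibition calculated relative to cultures given vehicle alone.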

[11] = NCI Yeast Anticancer Drug Screen. Data for the mlh1 strain (AID 171);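 note: 0% = growth of vehicle-treated control cultures of the same strain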; conditions: S. cerevisiae mlh1 strain growth inhibition, stronger effect = higher value
How it was run: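 Yeast screen: mutant strain plus compound, growth scored against vehicle control wells.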

[12] = NCI Yeast Anticancer Drug Screen. Data for the sgs1 strain (AID 173);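 note: 0% = growth of vehicle-only control cultures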; conditions: S. cerevisiae sgs1 mutant, stronger effect = higher value
How it was run: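 Inhibition of yeast growth served as the measure. The mutant strain was treated with each compound, and growth was normalised to cultures receiving vehicle alone.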

[13] = NCI Yeast Anticancer Drug Screen. Data for the mlh1 rad18 strain (AID 175); conditions: S. cerevisiae mlh1 rad18 strain growth inhibition, stronger effect = higher value
How it was run: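 Compound-treated yeast growth, normalised to vehicle controls. Strain bears defined DNA repair mutations.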

[14] = NCI Yeast Anticancer Drug Screen. Data for the rad18 strain (AID 177); conditions: S. cerevisiae rad18 mutant growth inhibition, stronger effect = higher value
How it was run: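 Inhibition values reflect reduced yeast growth compared with vehicle-treated controls, using a strain engineered with a DNA damage repair defect.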

[15] = NCI Yeast Anticancer Drug Screen. Data for the rad52 strain (AID 147);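 note: 0% = growth of vehicle-treated control cultures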; conditions: S. cerevisiae rad52 mutant growth inhibition, stronger effect = higher value
How it was run: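 Genetically altered yeast (DNA damage repair defect) treated with compound; inhibition calculated relative to vehicle.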

[16] = NCI Yeast Anticancer Drug Screen. Data for the sgs1 mgt1 strain (AID 161);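 note: 0% = growth of cultures given vehicle only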; conditions: S. cerevisiae sgs1 mgt1 strain, stronger effect = higher value
How it was run: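 Read-out: growth inhibition vs vehicle controls. Cells: mutant yeast strain deficient in DNA damage repair.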

[17] = at 5.0 µM (retest, dose inferred, filed as 0.5)
[18] = at 50.0 µM (retest, dose inferred, filed as 5.0)

Measured: growth inhibition

Cc1ccc(S(=O)(=O)NC(=O)NC2=NC(C)(C)N(c3ccc(Cl)c(Cl)c3)C(N)=N2)cc1
active: [8]; at 50.0 µM 79.4%
inactive: [1]; at 1.2 µM -2% | [1]; at 3.7 µM 1% | [1]; at 11.0 µM -1% | [1]; at 33.0 µM -1% | [1]; at 100.0 µM -3% | [2]; at 1.2 µM -2% | [2]; at 3.7 µM -3% | [2]; at 11.0 µM -1% | [2]; at 33.0 µM -2% | [2]; at 100.0 µM 4% | [3]; at 1.2 µM 0% | [3]; at 3.7 µM -1% | [3]; at 11.0 µM -4% | [3]; at 33.0 µM 1% | [3]; at 100.0 µM -5% | [4]; at 1.2 µM -2% | [4]; at 3.7 µM -4% | [4]; [17] 7% | [4]; at 11.0 µM -5% | [4]; at 33.0 µM -3% | [4]; [18] 1% | [4]; at 50.0 µM -1.3% | [4]; at 100.0 µM -4% | [5]; at 1.2 µM -2% | [5]; at 3.7 µM 2% | [5]; [17] 1% | [5]; at 11.0 µM 4% | [5]; at 33.0 µM -3% | [5]; [18] -3% | [5]; at 50.0 µM -3.35% | [5]; at 100.0 µM -3% | [6]; at 1.2 µM -1% | [6]; at 3.7 µM 0% | [6]; at 11.0 µM 1% | [6]; at 33.0 µM 1% | [6]; at 100.0 µM 0% | [7]; at 1.2 µM -9% | [7]; at 3.7 µM -5% | [7]; at 11.0 µM -5% | [7]; at 33.0 µM -1% | [7]; at 100.0 µM -11% | [8]; [17] 1% | [8]; [18] 1% | [9]; at 1.2 µM -2% | [9]; at 3.7 µM -7% | [9]; [17] 1% | [9]; at 11.0 µM -6% | [9]; at 33.0 µM -8% | [9]; [18] -1% | [9]; at 50.0 µM -23.9% | [9]; at 100.0 µM -5% | [10]; at 1.2 µM -3% | [10]; at 3.7 µM -4% | [10]; at 11.0 µM -3% | [10]; at 33.0 µM -4% | [10]; at 100.0 µM -3% | [11]; at 1.2 µM -1% | [11]; at 3.7 µM 0% | [11]; at 11.0 µM -1% | [11]; at 33.0 µM 1% | [11]; at 100.0 µM -3% | [12]; at 1.2 µM -1% | [12]; at 3.7 µM -2% | [12]; at 11.0 µM -1% | [12]; at 33.0 µM -2% | [12]; at 100.0 µM -2% | [13]; [17] 0% | [13]; [18] 47% | [13]; at 50.0 µM 2.35% | [14]; at 1.2 µM -1% | [14]; at 3.7 µM 2% | [14]; at 11.0 µM 4% | [14]; at 33.0 µM 1% | [14]; at 100.0 µM -1%

CSC(=S)N/N=C(\C)c1cccc(C)n1
active: [15]; at 100.0 µM 97% | [2]; at 100.0 µM 98% | [3]; at 100.0 µM 98% | [4]; at 33.0 µM 93% | [4]; [18] 99% | [4]; at 50.0 µM 99.4% | [4]; at 100.0 µM 98% | [5]; [18] 99% | [5]; at 50.0 µM 99.4% | [5]; at 100.0 µM 98% | [6]; at 100.0 µM 98% | [16]; [18] 99% | [16]; at 50.0 µM 99.3% | [7]; at 100.0 µM 97% | [8]; [18] 98% | [8]; at 50.0 µM 99.2% | [9]; [18] 99% | [9]; at 50.0 µM 99.2% | [9]; at 100.0 µM 98% | [11]; at 100.0 µM 99% | [12]; at 100.0 µM 99% | [13]; [18] 99% | [13]; at 50.0 µM 99.2% | [14]; at 33.0 µM 75% | [14]; at 100.0 µM 96%
inactive: [15]; at 1.2 µM -3% | [15]; at 3.7 µM -5% | [15]; at 11.0 µM -8% | [15]; at 33.0 µM 47% | [2]; at 1.2 µM -3% | [2]; at 3.7 µM -3% | [2]; at 11.0 µM -3% | [2]; at 33.0 µM 5% | [3]; at 1.2 µM -7% | [3]; at 3.7 µM -11% | [3]; at 11.0 µM -10% | [3]; at 33.0 µM 39% | [4]; at 1.2 µM -4% | [4]; at 3.7 µM 2% | [4]; [17] -6% | [4]; at 11.0 µM 11% | [5]; at 1.2 µM -6% | [5]; at 3.7 µM -13% | [5]; [17] 28% | [5]; at 11.0 µM -10% | [5]; at 33.0 µM 62% | [6]; at 1.2 µM -8% | [6]; at 3.7 µM 6% | [6]; at 11.0 µM -5% | [6]; at 33.0 µM 44% | [16]; [17] 23% | [7]; at 1.2 µM -24% | [7]; at 3.7 µM -24% | [7]; at 11.0 µM -15% | [7]; at 33.0 µM 21% | [8]; [17] 59% | [9]; at 1.2 µM -14% | [9]; at 3.7 µM -20% | [9]; [17] 19% | [9]; at 11.0 µM 9% | [9]; at 33.0 µM 34% | [11]; at 1.2 µM -11% | [11]; at 3.7 µM -1% | [11]; at 11.0 µM -6% | [11]; at 33.0 µM 29% | [12]; at 1.2 µM -3% | [12]; at 3.7 µM -5% | [12]; at 11.0 µM -4% | [12]; at 33.0 µM 57% | [13]; [17] 20% | [14]; at 1.2 µM -5% | [14]; at 3.7 µM -5% | [14]; at 11.0 µM 10%
